Only some compounds are listed: those with a hit (about 21% of all), similar ones and a draw of the others.
Gal4-VP16 FLuc – VP16 counterscreen qHTS for inhibitors of ROR gamma transcriptional activity | Drosophila S2 Gal4-VP16 UAS-luciferase, luminescence, 20 h | Potency, µM (titrated, usually from 53.6 µM), actives largely listed as inhibitors | actives 3.5% (n = 310,000);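 also: Gal4-VP16 expression switched on by copper sulfate through the metallothionein promoter; nearly all actives have a fitted effect of over 50% in size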
DT40 TDP1 CPT – qHTS for Inhibitors of human tyrosyl-DNA phosphodiesterase 1 (TDP1): qHTS in cells in presence of CPT. chicken DT40 Tdp1-/-;hTDP1 cells + 20 nM CPT, ATP luminescence, 48 h. Potency, µM (titrated, usually from 46.2 µM), actives largely listed as inhibitors. actives 12% (n = 420,000). AID 686979, 2013; also: nearly all actives have a fitted effect of over 55% in size
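Chicken DT40 Tdp1-/- cells complemented with human TDP1, 400 cells/well, exposed to compounds plus 20 nM camptothecin for at least 48 h at 37 C; viability read as ATP content by CellTiter-Glo luminescence.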
IL-1B inflam inh – qHTS for Inhibitors of Inflammasome Signaling: IL-1-beta AlphaLISA Primary Screen | AID 743279, 2014 | THP-1 LPS/ATP IL-1B secretion, AlphaLISA, 16 h; stronger effect = lower value | activity change, % at 57.5 µM | actives 4.7% (n = 360,000); in the data active = activity change below about -50%; inconclusive = mostly about -30% to -49%
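Secreted IL-1B measured by AlphaLISA bead assay after 16 h compound exposure of THP-1 cells; compounds (final up to 57.5 uM) added 1 h before LPS (250 ng/mL) and ATP (1.25 mM) stimulation; lower signal means less secretion.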
ELG1 repair inh – qHTS screen for small molecules that inhibit ELG1-dependent DNA repair in human embryonic kidney (HEK293T) cells expressing luciferase-tagged ELG1; HEK293T ELG1-luciferase reporter, luminescence, 16 h; DNA damage induced by 5-fluorouridine; actives 2.3% (n = 330,000); Potency, µM (doses to about 46.1 µM), actives largely listed as inhibitors; also: nearly all actives have a fitted effect of over 55% in size
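Step one: seed 2,000 cells per well. Step two: pin-transfer compound or DMSO alongside 5-fluorouridine. Step three: incubate 16 hr, 37 °C, 5% CO2. Step four: add ONE-Glo, wait 30 min, read luminescence.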
RORgamma inh – qHTS for inhibitors of ROR gamma transcriptional activity; Drosophila S2 Gal4-RORgamma UAS-luciferase reporter, 20 h; Potency, µM (series often up to 53.6 µM), actives largely listed as inhibitors; Nuclear receptor ROR-gamma (Mus musculus), P51450; actives 5.4% (n = 310,000); also: nearly all actives have a fitted effect of over 60% in size
Target sequence (P51450 whole entry, looked up, the tested form may be a part): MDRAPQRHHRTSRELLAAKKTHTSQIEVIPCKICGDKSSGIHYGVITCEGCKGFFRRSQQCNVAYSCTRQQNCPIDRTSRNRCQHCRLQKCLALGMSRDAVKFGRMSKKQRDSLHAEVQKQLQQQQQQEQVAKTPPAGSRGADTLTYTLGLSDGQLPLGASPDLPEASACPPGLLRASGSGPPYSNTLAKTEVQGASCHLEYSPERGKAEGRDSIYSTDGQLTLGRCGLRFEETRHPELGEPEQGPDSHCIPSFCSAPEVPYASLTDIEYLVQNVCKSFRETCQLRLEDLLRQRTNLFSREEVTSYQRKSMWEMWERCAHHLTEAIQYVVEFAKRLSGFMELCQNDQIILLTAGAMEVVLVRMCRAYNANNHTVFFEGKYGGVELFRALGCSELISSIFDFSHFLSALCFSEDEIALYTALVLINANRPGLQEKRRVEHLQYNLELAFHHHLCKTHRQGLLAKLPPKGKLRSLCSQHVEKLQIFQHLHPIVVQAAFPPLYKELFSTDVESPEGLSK
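Luciferase reporter read in Schneider cells carrying Gal4-RORγ (mouse) and UAS-Photinus luciferase; cells given compound 1 h before 700 uM copper sulfate induction, then incubated 20 h at ambient temperature.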
TDP1 cell noCPT – qHTS for Inhibitors of human tyrosyl-DNA phosphodiesterase 1 (TDP1): qHTS in cells in absence of CPT; DT40 Tdp1-/- hTDP1 cells, no CPT, ATP luminescence, 48 h; Potency, µM (doses to about 46.2 µM), actives largely listed as inhibitors; actives 15% (n = 420,000); AID 686978, 2013; also: nearly all actives have a fitted effect of over 55% in size
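Chicken DT40 Tdp1-/- cells complemented with human TDP1, screened without camptothecin (DMSO vehicle only), 400 cells/well. Compounds pin-transferred, cells incubated at 37 °C for at least 48 hr. Growth read as ATP-dependent luminescence (CellTiter-Glo, 30 min at RT).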
A number is an active result; [ ] = another dose, or the depositor's remark. Unless noted, calls follow the shape of the dose curve; as a rule, active = well fitted curve in the direction sought with a large enough effect; inconclusive = small, poorly fitted or top-dose-only effect, or another doubt; inactive = no such curve, though single readings can be large; an effect the other way counts as inactive or inconclusive.

`COc1ccc(N(CC(=O)Nc2ccc(Cl)cc2)S(=O)(=O)c2c(C)n[nH]c2C)cc1` gave Gal4-VP16 FLuc inactive, DT40 TDP1 CPT inconclusive, IL-1B inflam inh inactive, ELG1 repair inh inactive, RORgamma inh inactive and TDP1 cell noCPT inactive.
For COc1ccccc1-c1noc2ncnc(Nc3cccc(C)c3)c12 the results were Gal4-VP16 FLuc inactive, DT40 TDP1 CPT inconclusive, IL-1B inflam inh inactive, ELG1 repair inh inactive, RORgamma inh inactive and TDP1 cell noCPT inconclusive.
Screening O=C1CC(NS(=O)(=O)c2ccc([N+](=O)[O-])cc2)CN1c1ccc(Cl)cc1 (stereo not drawn) returned DT40 TDP1 CPT inconclusive, IL-1B inflam inh inactive, ELG1 repair inh inactive and TDP1 cell noCPT 16µM.
Screening Cc1ccc(S(=O)(=O)O/N=C2\CCCc3ccccc32)cc1 returned Gal4-VP16 FLuc inactive, DT40 TDP1 CPT inactive, IL-1B inflam inh inactive, ELG1 repair inh inactive, RORgamma inh inactive and TDP1 cell noCPT inactive.
Cc1cccc(N2CCN(C(=O)C3CCN(C(=O)c4cc5sccc5n4C)CC3)CC2)c1C was read as DT40 TDP1 CPT 12µM and TDP1 cell noCPT 8.2µM.
Cc1ccc(-c2nn(-c3ccccc3)cc2/C=N/NC(=O)CSc2nnc(C)n2-c2ccccc2)cc1 was read as Gal4-VP16 FLuc inconclusive, DT40 TDP1 CPT inconclusive, IL-1B inflam inh -62, ELG1 repair inh inconclusive, RORgamma inh inconclusive and TDP1 cell noCPT inconclusive.
For S=C(NCCc1ccccc1)N1CCN(C23CC4CC(CC(C4)C2)C3)CC1 the results were Gal4-VP16 FLuc inactive, DT40 TDP1 CPT 10µM, IL-1B inflam inh -84, ELG1 repair inh inconclusive, RORgamma inh inactive and TDP1 cell noCPT 8.2µM.
Screening C=C(C)c1cccc(C(C)(C)NC(=O)NC2CCN(Cc3ccccc3)CC2)c1 returned Gal4-VP16 FLuc inactive, DT40 TDP1 CPT inconclusive, IL-1B inflam inh inactive, ELG1 repair inh inactive, RORgamma inh inactive and TDP1 cell noCPT 18µM.
`O=C(COC(=O)CNC(=O)c1ccc(Cl)cc1Cl)NCc1ccco1` gave DT40 TDP1 CPT inactive, IL-1B inflam inh inactive, ELG1 repair inh inconclusive and TDP1 cell noCPT inactive.
`Cc1ccc(-n2c(SCC(=O)N3CCCCC3)nc(O)c(Cc3ccccc3)c2=O)cc1` gave Gal4-VP16 FLuc inactive, DT40 TDP1 CPT inconclusive, IL-1B inflam inh inactive, ELG1 repair inh inactive, RORgamma inh inactive and TDP1 cell noCPT 12µM.
Cc1ccc(S(=O)(=O)N2CC3(O)CN(C(=O)OC(C)C)N(C(=O)OC(C)C)CC3(OC(=O)NCc3ccccc3)C2)cc1 (stereo not drawn) was read as DT40 TDP1 CPT inconclusive, IL-1B inflam inh inactive and TDP1 cell noCPT 21µM.
`O=C(c1ccc([N+](=O)[O-])o1)N1CCOCC1` gave Gal4-VP16 FLuc inactive, DT40 TDP1 CPT inactive, IL-1B inflam inh inactive, ELG1 repair inh inactive, RORgamma inh 16µM and TDP1 cell noCPT inconclusive.
Screening COCCn1c(=O)c(-c2cc(F)cc(F)c2)nc2cnc(N3CCOCC3)nc21 returned Gal4-VP16 FLuc inactive, DT40 TDP1 CPT inactive, RORgamma inh inactive and TDP1 cell noCPT inactive.
For O=C(c1ccc2c(c1)CCC2)N1CCN(Cc2c(F)cccc2Cl)CC1 the results were DT40 TDP1 CPT inconclusive, IL-1B inflam inh inactive and TDP1 cell noCPT inconclusive.
Screening CN(C)C(=O)Nc1ccccc1CC[N+](=O)[O-] returned Gal4-VP16 FLuc inactive, DT40 TDP1 CPT inactive, IL-1B inflam inh -65, ELG1 repair inh inactive, RORgamma inh inactive and TDP1 cell noCPT inactive.
For CC(C)c1ccc(NC(=O)C2C3C=CC4(O3)C2C(=O)N(CCCN2CCOCC2)C4C(=O)NC2CCCCC2)cc1 (stereo not drawn) the results were Gal4-VP16 FLuc inactive, DT40 TDP1 CPT inactive, IL-1B inflam inh inactive, ELG1 repair inh inactive, RORgamma inh inactive and TDP1 cell noCPT inactive.
Screening Cc1sc2ncnc(N/N=C/c3ccc(O)cc3)c2c1C returned Gal4-VP16 FLuc 4.5µM, DT40 TDP1 CPT inconclusive, IL-1B inflam inh inactive, ELG1 repair inh inconclusive, RORgamma inh 16µM and TDP1 cell noCPT inconclusive.
Screening CC(=O)Cc1nsc(NC(=O)c2ccc(Br)o2)n1 returned Gal4-VP16 FLuc inactive, DT40 TDP1 CPT inconclusive, IL-1B inflam inh inactive, ELG1 repair inh inconclusive, RORgamma inh inactive and TDP1 cell noCPT 1.6µM.
`CC1CCN(c2nc3c(S(=O)(=O)c4ccccc4)nnn3c3ccsc23)CC1` gave DT40 TDP1 CPT inactive and TDP1 cell noCPT inactive.
Screening S=c1[nH]nc(-c2ccc3c(c2)OCO3)n1-c1ccccc1 returned Gal4-VP16 FLuc 11.2µM, DT40 TDP1 CPT inactive, IL-1B inflam inh inactive, ELG1 repair inh inconclusive, RORgamma inh 8.91µM and TDP1 cell noCPT inactive.
Screening O=C(NCCS(=O)(=O)N1CCN(c2ccccc2F)CC1)C1CC(=O)N(c2ccccc2)C1 (stereo not drawn) returned Gal4-VP16 FLuc inactive, DT40 TDP1 CPT inactive, IL-1B inflam inh inactive, ELG1 repair inh inactive, RORgamma inh inactive and TDP1 cell noCPT inactive.
For O=C(C1CCN(S(=O)(=O)c2ccc(Cl)cc2)CC1)N1CCN(c2ccccn2)CC1 the results were DT40 TDP1 CPT inactive, IL-1B inflam inh inactive, ELG1 repair inh inconclusive and TDP1 cell noCPT inactive.
For Cc1cccc(N2CCN(C(=O)CCNS(=O)(=O)c3ccc4c(c3)oc(=O)n4C)CC2C)c1 (stereo not drawn) the results were Gal4-VP16 FLuc inactive, DT40 TDP1 CPT inconclusive, IL-1B inflam inh inactive, ELG1 repair inh inactive, RORgamma inh inactive and TDP1 cell noCPT inconclusive.
Screening N#CC(C#N)=Cc1ccc(OCC(=O)N2CCOCC2)cc1 returned Gal4-VP16 FLuc inactive[10 µM], DT40 TDP1 CPT 21µM, IL-1B inflam inh -53, ELG1 repair inh inactive, RORgamma inh inactive and TDP1 cell noCPT inconclusive.
COc1cc(C(=O)N(C)CCOc2ccccc2)ccc1OCC(=O)Nc1cccc(C(F)(F)F)c1 was read as DT40 TDP1 CPT 26µM, IL-1B inflam inh -73, ELG1 repair inh inconclusive and TDP1 cell noCPT 16µM.
O=C(NC1CC(=O)N(c2ccc(Cl)cc2)C1)c1cccs1 (stereo not drawn) was read as DT40 TDP1 CPT inactive and TDP1 cell noCPT inactive.
`Cc1cccc(/C(N)=N/OC(=O)c2ccoc2C)c1` gave Gal4-VP16 FLuc inconclusive, DT40 TDP1 CPT 0.65µM, IL-1B inflam inh inactive, ELG1 repair inh inconclusive, RORgamma inh inconclusive and TDP1 cell noCPT inconclusive.
Screening COc1cccc(CNCCOCCO)c1OC returned Gal4-VP16 FLuc inactive, DT40 TDP1 CPT inactive, IL-1B inflam inh inactive, ELG1 repair inh inactive, RORgamma inh inactive and TDP1 cell noCPT inactive.
Screening O=C(NN=Cc1ccc2c(c1)OCO2)c1ccccc1 returned DT40 TDP1 CPT inactive, IL-1B inflam inh inactive and TDP1 cell noCPT inactive.

Source: PubChem BioAssay (National Center for Advancing Translational Sciences (NCATS))
